B1: chr9:34635388:34635489:-|3pUTR|ENSG00000147955|msi1|total|mutant (ssRNA)
RNA: GGGAGUUCUACAGUCCGACGAUCGGGAUAUCCAUGCUUAUGUAUCCAAACACAGAGACCCAUGGGAACAAAUGAGACACAUACCGAUACUGAGACCUGUGUGUACAGCCGGACCAUGCACUCACACCCAUCUGGAGAGGGAGCCAACAGAGGAUUGAGCAUCA
B2: chr1:16124655:16124788:-|3pUTR|ENSG00000142627|msi1|total|mutant (ssRNA)
RNA: GGGAGUUCUACAGUCCGACGAUCAGACUGUGAACUUGACUGGGUGAGACCCAAAGCGGUCCCUGUCCCUCCCGUGCCUUCUUCCGACCCUCGGGCCCCAUCCUCAUCCCUGACUGGCCAAACCCUUGCUUUCCUGGGCCUUUGCAACAGAGGAUUGAGCAUCA
B3: ENSG00000070961:be:win_2401|CDS|ENSG00000070961|bound_else_gene|NA|bound_elsewhere_windowed (ssRNA)
RNA: GGGAGUUCUACAGUCCGACGAUCGAUGGCCCAGCACUAAAGAAAGCAGAUGUUGGAUUUGCAAUGGGUAUUGCUGGAACUGAUGUAGCUAAAGAAGCAUCCGAUAUUAUUCUCACAGAUGACAACUUUACAAGCAUUGUUAAACAACAGAGGAUUGAGCAUCA
B4: chr1:6592219:6592320:-|3pUTR|ENSG00000162413|unk|total|mutant (ssRNA)
RNA: GGGAGUUCUACAGUCCGACGAUCCCCAAAGCCGCCUUGGCUUGAGUUUUUGUCCUUGCCUCCUUUUCCGAGAAGAGGGCAUUCCGACUGCAUUUUCCUGGUUAAAGAAGGUUAAAGCAAAUGUUUAUUGCCUUUUCCCGUGAACAACAGAGGAUUGAGCAUCA
B5: ENSG00000168297:stop:overlap|stop_codon|ENSG00000168297|stop_codon|NA|stop_codon (ssRNA)
RNA: GGGAGUUCUACAGUCCGACGAUCCUGGGGCCAGCUCACCUCUCACGUCCCCGUCAUCGCCAACUCCACCCUCUACAUCAGGUUAGUGAUGGAGUAAAGUGACAUGCCACCUUCCUGUCCGCCAACAGGAGGAGCGGGCUGUGCCAACAGAGGAUUGAGCAUCA
B6: chr22:40826605:40826706:-|CDS|ENSG00000100380|unk|total|mutant (ssRNA)
RNA: GGGAGUUCUACAGUCCGACGAUCCACCAAAUUACAGGUCUAAAUAAGAGAUGGAAUUCCGGAUAAUAAACUUACUGACCCAGCCGGACACUUUUUAAAUACUAAUGAACCCUUUCUUUUCAGGAUCCAGAAGUUAUGGUGGCUCAACAGAGGAUUGAGCAUCA
B7: ENSG00000143373:stop:overlap|stop_codon|ENSG00000143373|stop_codon|NA|stop_codon (ssRNA)
RNA: GGGAGUUCUACAGUCCGACGAUCACUUCCGCACGCAUGGCAUGGCGUUCAUCAGGGCUCGGCAGGGGGCUGUUGGGGACAACUAGUCUCCAAGGCCUGGGACUGACCAGCCCCUUCCUCUUGGAGCCUGGUUUUCCCUACUGCCAACAGAGGAUUGAGCAUCA
B8: ENSG00000136451:be:win_2201|3pUTR|ENSG00000136451|bound_else_gene|NA|bound_elsewhere_windowed (ssRNA)
RNA: GGGAGUUCUACAGUCCGACGAUCAUUGUGACCUGAUAUUUGGAGAUGUAAAUAUUGCUCAGCAUAUUAAUCCCGAUGGAAUAUAGCAUUGUAGUUGACUUUUUAAAAAAAAAAAAAAUUUAAAAAAAAUCUACAAAUUGUGUUCAACAGAGGAUUGAGCAUCA
B9: chr3:11298707:11298833:+|CDS|ENSG00000197548|unk|total|mutant (ssRNA)
RNA: GGGAGUUCUACAGUCCGACGAUCAUAAUGGCGGCAGCUACGGGGGAUCCUGGACUCUCUAAACUGCAGUUUGCCCCUUUCCGCCGUGCCUUGGAUGUUGGGUUUUGGCAUGAGUUGACCCAGAAGAAGCUGAACGAGUAUCGGCAACAGAGGAUUGAGCAUCA
B10: chrX:15345595:15346132:-|three_prime_utr|ENSG00000165197|control|control|control (ssRNA)
RNA: GGGAGUUCUACAGUCCGACGAUCCAGACCAACCUUCCAUUCACACCAGCUAAGGAGUCCCUGGUUCAUUGAUGGAUGUCUUCUAGCUGCAGAUGCCUCUGCGCACCAAGGAAUGGAGAGGAGGGGACCCAUGUAAUCCUUUUGCAACAGAGGAUUGAGCAUCA
B11: chrX:65741840:65741941:+|3pUTR|ENSG00000147065|msi1|FALSE|unique (ssRNA)
RNA: GGGAGUUCUACAGUCCGACGAUCAAAUUGUUUUUGGAGGGGUUUAUGCUCAAUCCAUGUUCUAUUUCAGUGCCAAUAAAAUUUAGGAAGACUUCACAGUGACUCAAUCGUUCUUUGUGGUAUGAGUGGGUAGCUGUAAGAUAUCAACAGAGGAUUGAGCAUCA
B12: chr10:72011937:72012038:+|3pUTR|ENSG00000122863|msi1|total|mutant (ssRNA)
RNA: GGGAGUUCUACAGUCCGACGAUCCAUACACCGCAGGUGGUCACCGAGUUAUUUUCCAAAAGCUGAGGAACAUAAAGCAAAUUCCGGCUUUUGUCCUUCUGCAAUACAUGCACUUGAAAAUAAACAGAAAAGAGAUGUUUAAUACAACAGAGGAUUGAGCAUCA
B13: chr17:50110931:50111032:+|3pUTR|ENSG00000005882|unk|total|mutant (ssRNA)
RNA: GGGAGUUCUACAGUCCGACGAUCUGUGCCCAGACAUGUGUGCUCAGGGUGGCUUUCUCCCCCGGACCUUCUGUGUAUACCGUCCGUUUUAUAACCCUGAAUGCCCCCACCCUUCCCCUAAGCACACAGGGGUUAAAGCUGUGUCAACAGAGGAUUGAGCAUCA
B14: chr6:132588675:132589686:-|CDS|ENSG00000135569|control|control|control (ssRNA)
RNA: GGGAGUUCUACAGUCCGACGAUCUGCCAAGACCCUGGGCAUUGCUGUGGGCAUAUACCUCUUGUGCUGGCUGCCCUUCACCAUAGACACGAUGGUCGACAGCCUCCUUCACUUUAUCACACCCCCACUGGUCUUUGACAUCUUCAACAGAGGAUUGAGCAUCA

The results in this text go back to publication PMC12136788.

In all, about 5,800 sequences were measured (“enrichment r”: median about 0.68, highest 2% from about 11 on). A selection follows.

In the assay the target is T1, UNK ZnF1-6 (called full-length) (human, UniProt Q9C0B0 30-357).
T1 sequence: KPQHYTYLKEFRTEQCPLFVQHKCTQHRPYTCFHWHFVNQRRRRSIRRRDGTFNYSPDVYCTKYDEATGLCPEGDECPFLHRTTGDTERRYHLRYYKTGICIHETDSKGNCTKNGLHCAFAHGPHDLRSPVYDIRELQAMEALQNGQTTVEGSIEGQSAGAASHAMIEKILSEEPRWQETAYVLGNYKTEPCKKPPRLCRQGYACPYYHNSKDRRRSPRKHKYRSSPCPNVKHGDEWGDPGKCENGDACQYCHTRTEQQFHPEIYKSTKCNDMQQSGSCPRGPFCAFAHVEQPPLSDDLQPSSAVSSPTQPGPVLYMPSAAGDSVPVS
Kind of assay: nsRBNS (natural sequence RNA bind-n-seq); RBNS binding buffer (assumed for nsRBNS): 25 mM Tris pH 7.5, 150 mM KCl, 3 mM MgCl2, 0.01% Triton X-100, 500 ug/ml BSA, 20 U/ml SUPERase-In, 4 C; UNK is unkempt and MSI1 is Musashi-1; names of the RNAs are library labels; protein concentration not given here; high values mean tight binding.
Molecule B1 displayed a binding signal of 0.886 enrichment R.

With B2, the binding signal was found to be 1.06 enrichment R.

In turn, B3 returned a binding signal of 0.531 enrichment R.

B4 had a binding signal of 0.414 enrichment R.

As to B5, the binding signal came out at 1.05 enrichment R.

In the case of B6, the binding signal was 0.405 enrichment R.

Molecule B7 gave a binding signal of 0.569 enrichment R.

Consider B8, for which the binding signal was found to be 0.637 enrichment R.

Molecule B9 came in with a binding signal of 0.839 enrichment R.

For the molecule B10, the binding signal is 0.639 enrichment R.

The molecule B11 had a binding signal of 0.698 enrichment R.

B12 showed a binding signal of 0.34 enrichment R.

As for B13, the binding signal was 1.06 enrichment R.

With B14, the binding signal worked out at 0.967 enrichment R.
